FLuc modulator = inhibits or activates purified firefly luciferase, miR-21 counter-screen; P08659; purified FLuc, Km substrates, luminescence inhibition; Potency, µM (titrated, usually from 57.5 µM), actives largely listed as inhibitors; actives 6.9% (n = 360,000); AID 588342; note: nearly all actives have a fitted effect of over 55% in size
Target sequence (P08659 whole entry, looked up): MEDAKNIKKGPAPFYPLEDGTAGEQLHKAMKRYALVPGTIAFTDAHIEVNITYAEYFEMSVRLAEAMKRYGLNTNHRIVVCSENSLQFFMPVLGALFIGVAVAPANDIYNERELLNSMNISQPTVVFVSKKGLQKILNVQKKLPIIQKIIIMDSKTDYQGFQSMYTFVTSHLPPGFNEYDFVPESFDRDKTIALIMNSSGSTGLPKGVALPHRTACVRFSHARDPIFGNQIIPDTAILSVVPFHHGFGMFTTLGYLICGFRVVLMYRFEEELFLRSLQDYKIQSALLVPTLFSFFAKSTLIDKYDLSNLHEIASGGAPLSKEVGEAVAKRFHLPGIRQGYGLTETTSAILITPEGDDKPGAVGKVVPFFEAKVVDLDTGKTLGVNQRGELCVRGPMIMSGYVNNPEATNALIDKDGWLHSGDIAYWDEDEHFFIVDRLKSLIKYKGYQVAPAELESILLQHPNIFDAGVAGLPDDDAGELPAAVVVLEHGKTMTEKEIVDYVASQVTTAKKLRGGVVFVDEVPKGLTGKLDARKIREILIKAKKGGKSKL
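Biochemical qHTS of compounds, final roughly 60 µM downward over six points, against 10 nM purified firefly luciferase using Km concentrations of substrates (10 uM D-luciferin, 10 uM ATP) in Tris acetate pH 7.5 buffer; luminescence output.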
SMN2 splice up = SMN2 splice variant enhancement; HEK293 SMN2-luciferase splicing reporter, luminescence, 30-36 h; Potency, µM (top dose mostly 46.1 µM), usual class: activators; actives 2.8% (n = 210,000); AID 1458; note: nearly all actives have a fitted effect of over 55% in size
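HEK293 cells carry an SMN2 minigene-luciferase reporter in which exon 7 inclusion puts luciferase in frame. Cells were seeded at 2000 cells/well, attached for 10-12 hours, then exposed to compounds for 30-36 hours at 37C before ONE-Glo luminescence.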
NPC1 prom act = activators of NPC1 promoter. Huh7 NPC1 promoter luciferase reporter, 24 h. AID 485313. Potency, µM (highest dose often 9.22 µM), actives largely listed as activators. actives 2.4% (n = 320,000); note: nearly all actives have a fitted effect of over 60% in size
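NPC1 promoter–luciferase Huh7 cells; 24 h compound; luminescence.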
ELG1 genotoxic = genotoxicity induction in ELG1-luciferase HEK293T cells | HEK293T ELG1-luciferase reporter, luminescence, 16 h | Potency, µM (series often up to 46 µM), usual class: activators | actives 1.3% (n = 330,000) | AID 504466; note: nearly all actives have a fitted effect of over 60% in size
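Screening used a luciferase reporter fused to human ELG1 in HEK293T cells. Luminescence was read on a CCD plate imager after 16 hr exposure and 30 min ONE-Glo incubation.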
Rab9 promoter act = Rab9 promoter activation | Huh7 Rab9 promoter-luciferase reporter, luminescence, 24 h | Potency, µM (titrated, usually from 9.22 µM), most hits filed as activators | actives 2.8% (n = 320,000); note: nearly all actives have a fitted effect of over 60% in size
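Promoter activation is measured as luciferase luminescence in Huh7 cells stably transfected with a Rab9 promoter–luciferase construct, following 24 h compound exposure at 37 °C and 10 min reagent incubation at ambient temperature.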
Hits are given with their value; . = inactive; ? = inconclusive; / = no result shown; [ ] = remark or other dose. Compounds with a hit are over-represented: about 7.4% of the library has one in this group of screens. Calls come from the whole dose curve; as a rule, active = well fitted curve in the direction sought with a large enough effect; inconclusive = small, poorly fitted or top-dose-only effect, or another doubt; inactive = no such curve, though single readings can be large; an effect the other way counts as inactive or inconclusive.

SMILES	FLuc modulator	SMN2 splice up	NPC1 prom act	ELG1 genotoxic	Rab9 promoter act
COc1ccc2cc(C(=O)C3CCCN(C(=O)CCc4cnn(C)c4)C3)ccc2c1 (configuration not stated)	?	/	.	.	?
COc1cc(C)ccc1OCCCCOc1ccccc1C(C)=O	?	.	.	.	.
COc1ccc2nc(NCc3ccccc3)[nH]c2c1	15µM	13µM	.	?	?
CCn1nc(C(=O)OCC(=O)Nc2nc(-c3ccc(OC)cc3)cs2)c2ccccc2c1=O	?	10µM	?	?	?
Cc1ccc(-c2noc(CN3CCCCC3)n2)cc1	19µM	?	?	13µM	?
O=C(Nc1cccc(-c2nc3ccccc3[nH]2)c1)c1ccco1	15µM	.	.	.	.
CCOc1ccccc1N1CC(c2nc3ccccc3n2CCCOc2ccc(OC)cc2)CC1=O (configuration not stated)	13µM	?	/	/	/
O=C(NCc1cccc(F)c1F)C1CCC(=O)N(C2CCCCCC2)C1 (configuration not stated)	.	/	.	.	.
COc1cc(OC)c(NC(=O)Cn2c(=O)cc(C(F)(F)F)c3c(C)nn(C)c32)cc1Cl	.	/	/	/	/
O=C(c1cnc(Cl)c(Cl)c1)N1CCN(S(=O)(=O)c2ccc3ccccc3c2)CC1	.	/	.	.	.
O=C(Nc1cccc(O)c1)c1ccc(Br)cc1	12µM	.	?	5.8µM	?
CCn1c(CNC(=O)COc2ccc(C(C)C)cc2)nnc1SCC(=O)Nc1cc(F)ccc1C	.	.	.	.	.
CCn1c(Cc2ccccc2)nnc1SCC(=O)Nc1nc(C)c(C)s1	.	.	.	.	.
O=C(CCCC1=NS(=O)(=O)c2ccccc2N1)OCc1ccc(Cl)cc1	.	/	?	.	.
CC1(C)CCC=[N+]1[O-]	/	.	.	/	.
CC(=O)OC1CC2C(C)(C)CCC(=O)[C@@]2(C)C2CC[C@@]3(C)C(c4ccoc4)OC(=O)C4OC43[C@]12C (some centres not stated)	/	.	/	/	/
CCCN1Cc2cccc(C(=O)Nc3ccc(CN4CCCC4)cc3)c2C1=O	17µM	.	.	.	.
CCCC(=O)N/C(N)=N/c1nc2ccccc2o1	6.7µM	/	0.89µM	?	0.71µM
COc1ccc(OC)c(NC(=O)CN2C(=O)CC(C)Sc3ccccc32)c1 (configuration not stated)	.	.	/	/	/
COc1cc(/C=C2\SC(c3ccc(C)cc3)=NC2=O)ccc1O	2.7µM	.	.	?	.
CCc1cc(C(=O)Nc2ncccc2O)sc1C	1.35µM	/	1.12µM	0.326µM	2.51µM
O=C(/C=C/c1ccncc1)c1cc(Cl)ccc1O	.	/	.	.	.[1.84 µM]
COc1cccc(CNC(=O)c2ccc(Cn3c(SCc4ccccc4)nc4cccnc43)cc2)c1	5.4µM	/	/	/	/
COc1cc2oc3ccccc3c(=O)c2cc1OC	?	/	?	?	.
C=CCn1c(=S)[nH]c2cc(C(=O)Nc3ccc(F)cc3)ccc2c1=O	.	/	.	.	.
SMILES	FLuc modulator	SMN2 splice up	NPC1 prom act	ELG1 genotoxic	Rab9 promoter act
O=C(NCc1ccc(F)cc1)c1cnc(N2CCCCC2)c2ccccc12	.	/	/	/	/
CNC(=O)c1csc(-c2ccc(Cl)cc2)n1	?	.	.	?	?
Cc1ccccc1C(=O)NCCCc1ccccc1	?	13µM	.	.	.
COc1cccc(CNC(=O)Cn2ncn3nc(-c4cccs4)cc3c2=O)c1	.	/	/	/	/
COc1ccccc1NC(=O)c1ccc(C)c(S(=O)(=O)N2CCCCC2)c1	?	/	.	.	.
CCN(c1ccc(NC(=O)COC(=O)c2cc3ccccc3oc2=O)cc1)C(C)C	?	.	.	.	.
CCCCn1nc2cc(C(=O)NCCc3cccs3)ccc2c1OCC	.	.	?	.	.
CCN(CC)C(=O)c1sc2c(c1C)c(=O)n(-c1ccc(Cl)c(Cl)c1)c(=O)n2Cc1ccccc1C#N	.	/	/	/	/
O=c1oc(CCCO)cc2ccccc12	/	/	/	.	/
CCN(CC)c1ccc(C2Nc3cccc4cccc(c34)N2)cc1	11µM	/	.	.	.
Cc1cc(C(=O)COC(=O)[C@H](C)NC(=O)c2ccco2)c(C)n1Cc1ccco1	7.57µM	.	.	.	.
Cc1ccc(NC(=O)CSc2nc(-c3ccco3)nc3cc(=O)[nH]n23)c(Cl)c1	.	/	.	.	.
C=CCNc1nc(Nc2ccccc2F)nc(OCC)n1	21µM	11µM	4µM	.	4µM
Oc1ccc(/C=N/N=C(c2ccccc2)c2ccccc2)c(O)c1O	?	.	.	.	.
Cc1c(C)c2ccc(OCC(=O)N3CCC(C(=O)O)CC3)cc2oc1=O	19µM	/	.	.	.
Cc1cc(/C=N/NC(=O)C(=O)NCc2ccccn2)c(C)n1-c1ccccc1	2.7µM	.	.	?	.
CC(=O)Nc1ccc(C2NC(=O)c3ccccc3O2)cc1 (configuration not stated)	.	/	.	.	.
Cc1cc(-c2ccccc2)nc(-c2ccccc2)c1C	0.17µM	/	.	21µM	?
Cc1cc(C(=O)Nc2ccc(OCc3ccccc3)cc2)c(C)o1	17µM	?	?	?	?

Compound activity deposited in PubChem by National Center for Advancing Translational Sciences (NCATS).
